A selection: hits, their analogues and other compounds. The true share with any hit is near 2.8%.
Smad3 FoxH1 inh: Smad3 (human) transcription factor binding inhibition. P84022. TR-FRET Smad3/Dy647-FoxH1 peptide binding, europium anti-His. inhibition, % at 25 µM. actives 0.29% (n = 88,000). AID 630;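 active = compounds that reduce the energy-transfer binding signal between the protein and its labelled peptide by more than half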;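 note: 0% = Smad3 plus labelled peptide maximal FRET and 100% = peptide-only background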
MRP reversal: compounds reversing MRP-mediated drug resistance. H69AR cells + 2 uM doxorubicin, CellTiter-Glo, 72 h. differential viability (reversal), % at 10 µM. actives 0.04% (n = 85,000);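 active = viability drop by adding the cancer drug above about 55%, with treated viability meeting a 40% cutoff, limit read from the data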;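 note: viability without doxorubicin minus viability with 2 µM doxorubicin for each compound; larger differential means the compound sensitizes cells more to doxorubicin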
ERa coact pot: ER-alpha (human) coactivator binding potentiation | P03372 | TR-FRET ERalpha-LBD/SRC-Cy5 coactivator binding, 2 h; 100 = basal binding, no effect | coactivator binding (% of control), % at 25.6 µM | actives 1.3% (n = 86,000) | AID 639; in the data active = activity above about 200%;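 note: binding measured in presence of low estradiol as agonist stimulus; 0% = peptide alone without receptor and 100% = receptor with peptide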
Target sequence (P03372 whole entry, looked up, the tested form may be a part): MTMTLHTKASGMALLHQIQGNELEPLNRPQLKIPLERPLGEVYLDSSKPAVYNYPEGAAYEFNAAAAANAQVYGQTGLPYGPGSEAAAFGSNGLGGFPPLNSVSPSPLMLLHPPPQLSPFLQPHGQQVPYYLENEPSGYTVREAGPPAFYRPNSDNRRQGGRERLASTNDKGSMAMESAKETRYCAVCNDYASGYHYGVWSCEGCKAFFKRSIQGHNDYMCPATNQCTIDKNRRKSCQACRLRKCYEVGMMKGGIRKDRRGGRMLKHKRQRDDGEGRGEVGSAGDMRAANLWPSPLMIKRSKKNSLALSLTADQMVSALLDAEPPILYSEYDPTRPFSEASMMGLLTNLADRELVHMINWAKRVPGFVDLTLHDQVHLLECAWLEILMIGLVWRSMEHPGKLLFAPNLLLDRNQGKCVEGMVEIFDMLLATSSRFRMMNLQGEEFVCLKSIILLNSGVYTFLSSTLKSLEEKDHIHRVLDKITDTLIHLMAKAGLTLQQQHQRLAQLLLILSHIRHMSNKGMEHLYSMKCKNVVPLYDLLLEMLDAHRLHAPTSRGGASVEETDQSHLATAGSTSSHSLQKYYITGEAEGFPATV
ERb SRC1 inh: blocks coactivator binding to human estrogen receptor beta. Q92731. TR-FRET ER-beta LBD / SRC1-Cy5 peptide binding; receptor agonist-loaded with 1 µM estradiol. inhibition, % at 25.6 µM. actives 1.3% (n = 86,000). AID 633;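 active = compounds whose percent inhibition of the receptor-coactivator binding signal exceeds about 50% in the single-dose screen, limit read from the data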;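 note: 0% = receptor plus peptide wells without compound and 100% = peptide-only wells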
ERa coact inh: blocks coactivator binding to human estrogen receptor alpha | P03372 | TR-FRET ER-alpha LBD / SRC-1 peptide, estradiol-bound | inhibition, % at 25.6 µM | actives 1.7% (n = 86,000) | AID 629; in the data active = inhibition above about 50%;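 note: 0% = receptor plus peptide control and 100% = peptide only without receptor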
MRP-1 activ: activates MRP-1 | viability increase, % at 10 µM | H69AR cells + doxorubicin, viability rescue, CellTiter-Glo | AID 799 | actives 0.61% (n = 140,000);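 active = viability gain under doxorubicin at or above a set limit, the compound median plus 3 SD, cut at about 4.7% in these data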;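 note: MRP-1 overexpressing cells given doxorubicin 25 µM after compound pretreatment; 18-22 h compound pretreatment then 72 h with doxorubicin before readout; 0% = doxorubicin-only wells and 100% = vehicle-treated cells without doxorubicin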
Numbers without * were called inactive; . = not tested or not shown; [ ] = remark or other dose.

SMILES	Smad3 FoxH1 inh	MRP reversal	ERa coact pot	ERb SRC1 inh	ERa coact inh	MRP-1 activ
CC(=C1C(=O)c2ccccc2C1=O)N1CCN(C/C=C/c2ccccc2)CC1	-9	15	93	-1	4	-2
Cc1cc(C)n(-c2ccc(C(=O)OCC(=O)NCc3ccc(F)cc3)cc2)n1	.	.	.	.	.	-1
CCOc1ncccc1C(=O)OCC(=O)Nc1cc(C(=O)OC)ccc1C(=O)OC	-24	10	372*[fluorescence artefact?]	19	-4	.
CCn1c2ccccc2c2cc(C3N=C(N)Nc4nc5ccccc5n43)ccc21 (stereo not given)	5	3	277*[fluorescence artefact?]	34	27	-2
Nc1ccc(S(=O)(=O)c2cccc(N)c2)cc1	-12	-6	113	-9	-12	-2
Cc1ccnc(NC(=S)NC(=O)c2cccs2)c1	.	.	.	.	.	-3
CCC(Sc1nc2ccccc2o1)C(=O)Nc1nnc(C)s1 (stereo not given)	.	.	.	.	.	6.4*
COc1ccc(Nc2nnc(SCc3cc(=O)n4ccsc4n3)s2)cc1	33	4	52	52*	76*[fluorescence artefact?]	-1
COc1cccc(CNC(=O)c2cc3c(C)nc4ccccc4c3o2)c1	1	4	127	-4	-13	-1
COc1ccc(CC[N@+]2(C)COc3cc4oc(=O)cc(C)c4cc3C2)cc1OC	17	.	.	.	.	.
OC[C@@H](O)CNc1ncnc2ccccc12	-9	.	.	.	.	.
Cn1cnc([N+](=O)[O-])c1SCC(=O)O	-6	.	.	.	.	.
CCC(C)NC(=O)C1CCCN(C(=O)Nc2ccc(F)cc2)C1 (stereo not given)	-8	-4	295*	-12	-9	0
CC/C(=N/Nc1ccccc1)c1cnnc(-c2ccccc2)n1	2	1	87	60*	82*[fluorescence artefact?]	-4
CC(C)(C)c1cc(Br)c(O)c(CN(Cc2cc(C(C)(C)C)cc(Br)c2O)C2CCCCC2)c1	5	.	.	.	.	.
COc1ccc(CCNC(=O)Cn2nc([N+](=O)[O-])c(Br)c2C)cc1OC	.	.	.	.	.	-3
Cn1c(=O)c(C(=O)Nc2ccccn2)c(O)c2ccccc21	24	-10	286*[fluorescence artefact?]	10	-5	-3
O=C(c1ccco1)N1CCN(C(=O)c2cc(-c3ccccn3)nc3ccc(Cl)cc23)CC1	0	-14	44	54*[fluorescence artefact?]	64*[fluorescence artefact?]	-2
CCOC(=O)Cc1cc(=O)n2[nH]c(C)c(-c3ccccc3)c2n1	5	4	85	18	10	1
OCCN1CCN(C(c2cccs2)c2ccc3cccnc3c2O)CC1 (stereo not given)	7	-7	131	64*[fluorescence artefact?]	69*[fluorescence artefact?]	-1
CCCCCn1c(SCC#N)nc2cc(C(=O)NCC3CCCO3)ccc2c1=O (stereo not given)	30	-9	248*[fluorescence artefact?]	47	56*[fluorescence artefact?]	-1
COc1cc(/C=N/NC(=O)c2[nH]nc3c2CCc2ccccc2-3)ccc1O	.	.	.	.	.	-4
COc1ccc2cc1Oc1ccc(cc1)C[C@H]1c3c(cc(OC)c4c3Oc3cc5c(cc3O4)CCN[C@H]5C2)CCN1C	-2	.	.	.	.	.
COc1cccc(-c2nnc3sc(-c4cccs4)nn23)c1	-89	-22	251*	8	17	-1
CCOc1ccccc1NC(=O)c1ccc(Cl)c(NC(=O)CC(c2ccccc2)c2ccccc2)c1	.	.	.	.	.	1
SMILES	Smad3 FoxH1 inh	MRP reversal	ERa coact pot	ERb SRC1 inh	ERa coact inh	MRP-1 activ
O=C1c2ccccc2N[C@H](c2cc(Cl)cc(Cl)c2O)N1CCc1ccccn1	6	.	.	.	.	.
CC1(C)[C@@H]2CC[C@@]1(CS(=O)(=O)Nc1ccccc1)C(=O)C2	-15	.	.	.	.	.
O=C(NNC(=S)Nc1cccc(C(F)(F)F)c1)c1cccc(Cl)c1	.	.	.	.	.	-4
Cc1ccc(CCN2CC(C(=O)NCCCN3CCCCCC3)CC2=O)cc1 (stereo not given)	66*	-7	917*[fluorescence artefact?]	58*[fluorescence artefact?]	17	-2
Cn1c(SCC(=O)Nc2cccc(Br)c2)nnc1-c1cc2ccccc2o1	-409	5	631*[fluorescence artefact?]	15	5	-2
O=c1cc(CNc2ccc(Br)cc2)nc2sccn12	.	.	.	.	.	8.7*
CCn1c(CSc2nnc(-c3cccnc3)n2-c2ccccc2C)nc2cc(C(=O)O)ccc21	9	-5	253*	25	1	1
Cc1ccc(CC2SC(=O)NC2=O)cc1Cl (stereo not given)	5	2	122	0	-1	4.8*
Nc1nc(-c2ccc3ccccc3c2)cc(-c2cc(-c3ccc4ccccc4c3)nc(N)n2)n1	-2	.	.	.	.	.
Nc1c(C(=O)c2cccs2)oc2ccccc12	-3	-7	259*[fluorescence artefact?]	-4	-15	-2

From PubChem BioAssay
